According to PubChem BioAssay (NCATS):
Records with an inconclusive call do not appear. Activity calls are given as the source filed them. Calls come from the whole dose curve; as a rule, active = well fitted curve in the direction sought with a large enough effect; inconclusive = small, poorly fitted or top-dose-only effect, or another doubt; inactive = no such curve, though single readings can be large; an effect the other way counts as inactive or inconclusive.

How the values were obtained:
HEK293T [1] = experiment: qHTS assay to identify novel small-molecules to repurpose for Merkel cell carcinoma treatment (AID 1296009); conditions: MCC and control cell lines, CellTiter-Glo viability, 72 h; at 44.8 µM (top of the series) unless noted; note: nearly all actives have a fitted effect of over 60% in size
Procedure, shortened: (§1)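 Luminescence from CellTiter-Glo, read 10 min after addition at room temperature, reported viability following a 72 hr, 37 degree celsius treatment with NPC or MIPE compounds in titration; values normalized to plate controls.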

C33A = experiment: Primary qHTS to identify gynecologic anti-cancer compounds using libraries of approved drugs and bioactive compounds (AID 1345084); conditions: Gynecologic cancer cell panel viability, ATPlite luminescence, 48 h; series mostly up to 57.5 µM; note: % is set by controls: 0 for no effect and ±100 for the full control effect; nearly all actives have a fitted effect of over 55% in size
Procedure, shortened: (§2)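 Five-concentration response, 48 h; readout is ATP-driven luciferase luminescence.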

CAOV3 = experiment: as above; conditions: Gynecologic cancer cell panel viability, ATPlite luminescence, 48 h; series mostly up to 57.5 µM
Procedure, shortened: as §2

CASKI = experiment: as above; conditions: Gynecologic cancer cell panel viability, ATPlite luminescence, 48 h; series mostly up to 57.5 µM
Procedure, shortened: as §2

Es-2 = experiment: as above; conditions: Gynecologic cancer cell panel viability, ATPlite luminescence, 48 h; series mostly up to 57.5 µM
Procedure, shortened: as §2

HeLa = experiment: as above; conditions: Gynecologic cancer cell panel viability, ATPlite luminescence, 48 h; series mostly up to 57.5 µM
Procedure, shortened: as §2

Hek293T [2] = experiment: as above; conditions: Gynecologic cancer cell panel viability, ATPlite luminescence, 48 h, control line for the selectivity index; series mostly up to 57.5 µM
Procedure, shortened: as §2

JEG-3 = experiment: as above; conditions: Gynecologic cancer cell panel viability, ATPlite luminescence, 48 h; series mostly up to 57.5 µM
Procedure, shortened: as §2

OV90 = experiment: as above; conditions: Gynecologic cancer cell panel viability, ATPlite luminescence, 48 h; series mostly up to 57.5 µM
Procedure, shortened: as §2

PA-1 = experiment: as above; conditions: Gynecologic cancer cell panel viability, ATPlite luminescence, 48 h; series mostly up to 57.5 µM
Procedure, shortened: as §2

Tov-21-G = experiment: as above; conditions: Gynecologic cancer cell panel viability, ATPlite luminescence, 48 h; series mostly up to 57.5 µM
Procedure, shortened: as §2

Tov112D = experiment: as above; conditions: Gynecologic cancer cell panel viability, ATPlite luminescence, 48 h; series mostly up to 57.5 µM
Procedure, shortened: as §2

SKOV3 = experiment: as above; conditions: Gynecologic cancer cell panel viability, ATPlite luminescence, 48 h; series mostly up to 57.5 µM
Procedure, shortened: as §2

NIH3T3 = experiment: qHTS assay to identify novel small-molecules to repurpose for Merkel cell carcinoma treatment (AID 1296009); conditions: MCC and control cell lines, CellTiter-Glo viability, 72 h; at 44.8 µM (top of the series) unless noted; note: nearly all actives have a fitted effect of over 60% in size
Procedure, shortened: as §1

O=C(OC[C@H]1O[C@H](O[C@H]2CO[C@H](CO)[C@@H](O)[C@@H]2O)[C@H](O)[C@@H](O)[C@H]1O)c1ccccc1
inactive: outcome (HEK293T [1]) inactive [at 17.4 µM] | Potency (C33A) | Potency (CAOV3) | outcome (CASKI) | Potency (Es-2) | Potency (HeLa) | Potency (Hek293T [2]) | Potency (JEG-3) | Potency (OV90) | Potency (PA-1) | Potency (Tov-21-G) | Potency (Tov112D)

C[C@]12CC/C(=N\OCC(=O)O)C=C1CC[C@@H]1[C@@H]2[C@@H](O)C[C@@]2(C)[C@H]1CC[C@]2(O)C(=O)CO
inactive: outcome (HEK293T [1]) | Potency (C33A) | Potency (CAOV3) | outcome (CASKI) | Potency (Es-2) | Potency (HeLa) | Potency (Hek293T [2]) | Potency (JEG-3) | Potency (OV90) | Potency (PA-1) | Potency (Tov-21-G) | Potency (Tov112D)

CC1CCC23COC(=O)C2=CC(O)CC3C1(C)CCc1ccoc1 (centres undefined)
inactive: outcome (HEK293T [1]) | Potency (C33A) | Potency (CAOV3) | outcome (CASKI) | Potency (Es-2) | Potency (HeLa) | Potency (Hek293T [2]) | Potency (JEG-3) | Potency (OV90) | Potency (PA-1) | Potency (Tov-21-G) | Potency (Tov112D)

CC(CCc1ccc(O)cc1)O[C@@H]1O[C@H](CO[C@@H]2OC(CO)[C@H](O)[C@H]2O)[C@@H](O)[C@H](O)[C@H]1O (some centres undefined)
inactive: outcome (HEK293T [1]) inactive [at 17.4 µM] | Potency (C33A) | Potency (CAOV3) | outcome (CASKI) | Potency (Es-2) | Potency (HeLa) | Potency (Hek293T [2]) | Potency (JEG-3) | Potency (OV90) | Potency (PA-1) | Potency (Tov-21-G) | Potency (Tov112D)

C/C(CO)=C1/CCC23COC(C2)C(O)(C(=O)O)CCC13 (centres undefined)
inactive: outcome (HEK293T [1]) | Potency (C33A) | Potency (CAOV3) | outcome (CASKI) | Potency (Es-2) | Potency (HeLa) | Potency (Hek293T [2]) | Potency (JEG-3) | Potency (OV90) | Potency (PA-1) | Potency (Tov-21-G) | Potency (Tov112D)

CC1(C)CC[C@]2(C(=O)O)CC[C@]3(C)C(=CCC4[C@@]5(C)CC[C@H](O[C@H]6O[C@H](C(=O)O)[C@@H](O)[C@H](O[C@@H]7O[C@H](CO)[C@H](O)[C@H](O)[C@H]7O)[C@H]6O)C(C)(C)C5CC[C@]43C)[C@@H]2C1 (some centres undefined)
inactive: outcome (HEK293T [1]) inactive [at 9.27 µM] | activity change, negative = cytotoxicity (C33A) 17.4% [at 11.6 µM] | activity change, negative = cytotoxicity (CAOV3) 23.8% [at 11.6 µM] | activity change, negative = cytotoxicity (CASKI) 10.6% [at 11.6 µM] | activity change, negative = cytotoxicity (Es-2) 0.636% [at 11.6 µM] | activity change, negative = cytotoxicity (HeLa) -3.8% [at 11.6 µM] | activity change, negative = cytotoxicity (Hek293T [2]) 18.4% [at 11.6 µM] | activity change, negative = cytotoxicity (JEG-3) -1.28% [at 11.6 µM] | activity change, negative = cytotoxicity (OV90) -6.58% [at 11.6 µM] | activity change, negative = cytotoxicity (PA-1) 2% [at 11.6 µM] | activity change, negative = cytotoxicity (Tov-21-G) 6.29% [at 11.6 µM] | activity change, negative = cytotoxicity (Tov112D) -0.0817% [at 11.6 µM]

COc1cc(/C=C/C(=O)O[C@@H]2O[C@H](CO)[C@@H](O)[C@H](O)[C@H]2O)ccc1O
inactive: outcome (HEK293T [1]) | Potency (C33A) | Potency (CAOV3) | outcome (CASKI) | Potency (Es-2) | Potency (HeLa) | Potency (Hek293T [2]) | Potency (JEG-3) | Potency (OV90) | Potency (PA-1) | Potency (Tov-21-G) | Potency (Tov112D)

C[C@@H]1C(=O)O[C@H]2[C@H]1CC[C@@]1(C)C(=O)C=C[C@@](C)(O)[C@H]21
inactive: outcome (HEK293T [1]) | Potency (C33A) | Potency (CAOV3) | outcome (CASKI) | Potency (Es-2) | Potency (HeLa) | Potency (Hek293T [2]) | Potency (JEG-3) | Potency (OV90) | Potency (PA-1) | Potency (Tov-21-G) | Potency (Tov112D)

COc1cc(/C=C/C(=O)O[C@H]2C[C@@H]3C(C(=O)O)=CO[C@@H](O[C@@H]4O[C@H](CO)[C@@H](O)[C@H](O)[C@H]4O)[C@@H]3[C@H]2C)ccc1O
inactive: outcome (HEK293T [1]) inactive [at 17.4 µM] | Potency (C33A) | outcome (CASKI) | Potency (Es-2) | Potency (HeLa) | Potency (Hek293T [2]) | Potency (JEG-3) | Potency (OV90) | Potency (PA-1) | Potency (SKOV3) | Potency (Tov-21-G) | Potency (Tov112D)

COC(=O)C1C(O)CCC2CN3CCc4c([nH]c5ccccc45)C3CC21 (centres undefined)
inactive: outcome (HEK293T [1]) | Potency (C33A) | Potency (CAOV3) | Potency (Es-2) | Potency (HeLa) | Potency (Hek293T [2]) | Potency (JEG-3) | Potency (OV90) | Potency (PA-1) | Potency (SKOV3) | Potency (Tov-21-G) | Potency (Tov112D)

CC1(C)OC(=O)CC(O)C2(C)C1CC(=O)C1(C)C2C(O)CC2(C)C(c3ccoc3)OC(=O)C3OC321 (centres undefined)
inactive: outcome (HEK293T [1]) inactive [at 17.4 µM] | Potency (C33A) | outcome (CASKI) | Potency (Es-2) | Potency (HeLa) | Potency (Hek293T [2]) | Potency (JEG-3) | Potency (OV90) | Potency (PA-1) | Potency (SKOV3) | Potency (Tov-21-G) | Potency (Tov112D)

CC(=O)c1ccc(O[C@@H]2O[C@H](CO[C@@H]3OC[C@@H](O)[C@H](O)[C@H]3O)[C@@H](O)[C@H](O)[C@H]2O)cc1
inactive: outcome (NIH3T3) inactive [at 17.4 µM] | Potency (C33A) | Potency (CAOV3) | outcome (CASKI) | Potency (Es-2) | Potency (HeLa) | Potency (Hek293T [2]) | Potency (JEG-3) | Potency (OV90) | Potency (PA-1) | Potency (SKOV3) | Potency (Tov-21-G) | Potency (Tov112D)

C=C(CCO)C(=O)OCC1OCC(OC(=O)C(=C)CCO[C@@H]2O[C@H](COC(=O)C(=C)CCO[C@@H]3O[C@H](CO)[C@@H](O)[C@H](O)[C@H]3O)[C@@H](O)[C@H](O)[C@H]2O)C(O)C1O (some centres undefined)
inactive: outcome (HEK293T [1]) inactive [at 17.4 µM] | Potency (C33A) | outcome (CASKI) | Potency (Es-2) | Potency (HeLa) | Potency (Hek293T [2]) | Potency (JEG-3) | Potency (OV90) | Potency (PA-1) | Potency (Tov-21-G) | Potency (Tov112D)

C=CC(C)(O)CC/C=C(\C)C(=O)O[C@@H]1[C@@H](O)[C@H](OC(C)(C=C)CC/C=C(\C)C(=O)O)O[C@H](CO)[C@H]1OC(=O)/C(C)=C/CCC(C)(O)C=C (some centres undefined)
inactive: outcome (NIH3T3) inactive [at 17.4 µM] | Potency (C33A) | Potency (CAOV3) | outcome (CASKI) | Potency (Es-2) | Potency (HeLa) | Potency (Hek293T [2]) | Potency (JEG-3) | Potency (OV90) | Potency (PA-1) | Potency (SKOV3) | Potency (Tov-21-G) | Potency (Tov112D)
